Among the data in the supplement of paper PMC6555819 are PBM binding z-score values, retold here.

The subject of the assay is LXRb:RXRa (NR concentration 270 nM, RXRa partner concentration 90 nM). Description: PBM binding z-score (relative to random genomic background probes); higher = stronger binding; sequences stand for … in GC…GCGATTGACAGCGTAGAATGAAGG
The procedure, abridged: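 Scanned fluorescence from custom Agilent 4×180K protein-binding microarrays was regression-normalized. Binding z-scores use random background probes as reference. Ligand-free nuclear receptor dimers were incubated on the arrays for 1 h and detected with antibodies against each partner (one per run).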
The sequence ATATGTAGGTTAGCTGTGGTCATTCAGACTAGGC showed a PBM binding z-score of 0.643.

Sequence TCTCGGAGGACACGAAAGGTCAGCGCTCGACATC returned a PBM binding z-score of 3.54.

For the sequence TCCTGTAGATCAAAGGTTAAGAAAGCCGAAGCCT, the PBM binding z-score is 2.2.

TCTAGTTGGTCGAAGGTCACACACTCGAAATGCG showed a PBM binding z-score of 3.38.

In turn, TCATATAGGTAAAGGTGAAAGTCGAACGATATGA returned a PBM binding z-score of 1.05.

With TAGCCTAGGTCATTCATGGGCCAGTATAGAAAGC, the PBM binding z-score was 2.34.

AGAATGAGCTTATACGTAGATCAGGGAAGAAAGT showed a PBM binding z-score of -0.861.

Regarding GCGACTGGGGCAAAGCAGGTTACCATAAGGTTGG, the PBM binding z-score was 0.0291.

ACTAGTTTGTCAGCTGAGGTCACACACAATTCGG returned a PBM binding z-score of 3.67.

As to ATACCAAGGTGTTCGTGAGGTCGTTGATACTAAC, the PBM binding z-score amounted to 1.3.

In the case of CCAGACAGGTGAAAGGTAAGTCAGTCTGGTACGC, the PBM binding z-score was 0.505.

For the sequence AGAATGAGGTTATACGTATATCAGGGAAGAAAGT, the PBM binding z-score was found to be 2.04.

Sequence GCTATTAGTTGAAAGGGCTACCGAATGATTCTCG came in with a PBM binding z-score of -0.32.

The sequence CCTACTGGGCCAAAGGTCATTGTTTCCAATGCTC showed a PBM binding z-score of 4.72.

Turning to GCTAGCAGGCCATTTGGGTCTCTCAATGACGGGC, the PBM binding z-score was -0.913.

TCGAGTAGGTTAGTTGGGGCATTCAGCCAACATA displayed a PBM binding z-score of 0.412.

On to AATACAGGGCCACTAGGCCAGAGTAGGTACGAAT, for which the PBM binding z-score is -0.572.

For ATACGTAGGTTAGCTGGGGTCATTCAGACTAGGC, the PBM binding z-score came out at 4.72.

For the sequence GCTAGTTGGCCAGTAAAAGGTCACACACCGGTCG, the PBM binding z-score came out at 4.02.

Take TGTCAAAGTTCAGAGGTAACGTAAGTATCCACAC: the PBM binding z-score stood at 2.56.

Consider ATCTCTAGGTCAGACTCAGTTCAGTGAAGAACGC, for which the PBM binding z-score came out at 2.13.

On to TCACATAGGTAAAAGGTGAAAGTCGGTGTGGTAA, for which the PBM binding z-score is 1.69.
